Where “and” joins values, the source holds several entries; their conditions need not be identical. Equal entries are not always repeated. Structures can show the parent of a compound that is named as a salt. ± gives the standard deviation of the averaged measurements.
Columns and labels:
Molm13 = assay: cell viability relative to DMSO control (bortezomib = 0%); higher = less growth inhibition; settings: 10 nM; 72 h
Outline: (§1)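 Cell viability was assessed by CellTiter-Glo luminescence. Acute myeloid leukemia cells were seeded at 1000 cells per well in 50 µL on a 384-well library of 679 compounds at a single 10 nM dose for 72 h. Per-plate linear regression set DMSO-treated cells at 100% and positive-control-treated cells at 0%.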

Mv4-11 = assay: as above; settings: 10 nM; 72 h
Outline: as §1

## CS(=O)(=O)CCNCc1ccc(-c2ccc3ncnc(Nc4ccc(OCc5cccc(F)c5)c(Cl)c4)c3c2)o1
Molm13
  cell viability: 103 ± 8.2%
Mv4-11
  cell viability: 108 ± 9%

## COc1cc2ncnc(Nc3cccc(O)c3)c2cc1OC
Molm13
  cell viability: 109 ± 6.3%
Mv4-11
  cell viability: 109 ± 8.6%

## FC(F)(F)c1ccc(CNc2ccc(Cc3c[nH]c4ncc(Cl)cc34)cn2)cn1
Molm13
  cell viability: 89.207 ± 0.064%
Mv4-11
  cell viability: 105 ± 16%

## Cn1cc(C2=C(c3ccc(Cl)cc3Cl)C(=O)NC2=O)c2ccccc21
Molm13
  cell viability: 96.9% and 84.3%
Mv4-11
  cell viability: 106% and 108%

## C[C@@H]1COCCN1c1cc(C2([S@](C)(=N)=O)CC2)nc(-c2cc[nH]c3nccc2-3)n1
Molm13
  cell viability: 114 ± 7.9%
Mv4-11
  cell viability: 115 ± 3.4%

## CNC(=O)c1ccc(Nc2ncc(C(F)(F)F)c(NCc3nccnc3N(C)S(C)(=O)=O)n2)cc1
Molm13
  cell viability: 90.2 ± 16%
Mv4-11
  cell viability: 99.5 ± 3.4%

## CN(C)C(=N)NC(=N)N [Metformin hydrochloride]
Molm13
  cell viability: 104 ± 25%
Mv4-11
  cell viability: 90.48 ± 0.55%

## O=C(NOCC1CC1)c1ccc(F)c(F)c1Nc1ccc(I)cc1Cl
Molm13
  cell viability: 105 ± 1.4%
Mv4-11
  cell viability: 95.7 ± 9.2%

## CCCCCCCCCCCCC/C=C/[C@H](O)[C@@H](N)CO [L-threo-Sphingosine C-18]
Molm13
  cell viability: 94 ± 9.1%
Mv4-11
  cell viability: 113 ± 2.5%

## O=C1NCCCc2c1oc1ccc(O)cc21
Molm13
  cell viability: 107 ± 1.9%
Mv4-11
  cell viability: 104 ± 3.1%

## N#CC(C#N)=C(N)/C(C#N)=C/c1cc(O)c(O)c(O)c1
Molm13
  cell viability: 98.1 ± 28%
Mv4-11
  cell viability: 94.3 ± 15%

## Cc1cc(F)c(Nc2ncnc3cc(OCc4ccccc4)ccc23)cc1O
Molm13
  cell viability: 103 ± 1.4%
Mv4-11
  cell viability: 118 ± 11%

## C=CC(=O)Nc1cc2c(Nc3ccc(F)c(Cl)c3)ncnc2cc1OCCCN1CCOCC1 [Canertinib (CI-1033)]
Molm13
  cell viability: 118 ± 10%
Mv4-11
  cell viability: 111.9 ± 0.6%

## CN(C)CCN(C)C(=O)c1ccc(NC(=O)Nc2ccc(-c3nc(N4CCOCC4)c4ccn(CC(F)(F)F)c4n3)cc2)cc1
Molm13
  cell viability: 87.9 ± 21%
Mv4-11
  cell viability: 105 ± 3.9%

## C=CC(=O)Nc1cc(Nc2nccc(-c3cn(C)c4ccccc34)n2)c(OC)cc1N(C)CCN(C)C [AZD-9291 mesylate]
Molm13
  cell viability: 102 ± 5.5%
Mv4-11
  cell viability: 94.8 ± 6.1%

## C=C(C)[C@@H]1CC[C@]2(C)CC[C@]3(C)[C@H](CC[C@@H]4[C@@]5(C)CC[C@H](O)C(C)(C)[C@@H]5CC[C@]43C)[C@@H]12 [Lupeol]
Molm13
  cell viability: 101 ± 9.8%
Mv4-11
  cell viability: 94.9 ± 1.2%

## Cc1cc2c(F)c(Oc3ncnn4cc(OC[C@@H](C)OC(=O)[C@H](C)N)c(C)c34)ccc2[nH]1
Molm13
  cell viability: 101 ± 38%
Mv4-11
  cell viability: 106 ± 5.3%

## CNC(=O)c1cccc(-c2ccc3c(N4CCOC[C@@H]4C)nc(N4CCOC[C@@H]4C)nc3n2)c1
Molm13
  cell viability: 83.69 ± 0.63%
Mv4-11
  cell viability: 98.5 ± 20%

## Oc1ccc(-c2nc(-c3ccc(F)cc3)c(-c3ccncc3)[nH]2)cc1
Molm13
  cell viability: 94% and 105%
Mv4-11
  cell viability: 104% and 106%

## Clc1cnccn1 [2-Chloropyrazine]
Molm13
  cell viability: 113 ± 6.1%
Mv4-11
  cell viability: 94.5 ± 27%

## NC(=O)c1ccccc1Nc1ccnc(Nc2cccc(O)c2)n1
Molm13
  cell viability: 106 ± 34%
Mv4-11
  cell viability: 89.2 ± 14%

## N#CC1(c2ccc(NC(=O)c3cccnc3NCc3ccncc3)cc2)CCCC1 [Apatinib]
Molm13
  cell viability: 113 ± 10%
Mv4-11
  cell viability: 110 ± 1.5%

## CCc1cc2c(cc1N1CCC(N3CCOCC3)CC1)C(C)(C)c1[nH]c3cc(C#N)ccc3c1C2=O [Alectinib]
Molm13
  cell viability: 102 ± 7.8%
Mv4-11
  cell viability: 100 ± 2.9%

## O=c1ccc2ccc(O)c(O)c2o1 [Daphnetin]
Molm13
  cell viability: 100 ± 4.2%
Mv4-11
  cell viability: 109 ± 12%

## O=C(NCc1ccccc1)c1csc(Nc2ccncn2)n1 [Thiazovivin]
Molm13
  cell viability: 115 ± 7.6%
Mv4-11
  cell viability: 113 ± 3.7%

## CCCN(CCC)C(=O)C(CCC(=O)O)NC(=O)c1ccccc1 (configuration not stated) [Proglumide]
Molm13
  cell viability: 100 ± 3%
Mv4-11
  cell viability: 106 ± 24%

## Oc1cccc(-c2nc(N3CCOCC3)c3oc4ncccc4c3n2)c1
Molm13
  cell viability: 94.1 ± 2.2%
Mv4-11
  cell viability: 104 ± 8.7%

## Cc1cn(-c2cc(NC(=O)c3ccc(C)c(Nc4nccc(-c5cnccn5)n4)c3)cc(C(F)(F)F)c2)cn1 [Radotinib]
Molm13
  cell viability: 100 ± 2.6%
Mv4-11
  cell viability: 107 ± 13%

## Cc1[nH]c(/C=C2\C(=O)Nc3ccccc32)c(C)c1CCC(=O)O
Molm13
  cell viability: 107 ± 18%
Mv4-11
  cell viability: 108 ± 14%

## CCCCCCCCCCCCCC#CC(=O)[C@@H]1COC(C)(C)N1C(=O)OC(C)(C)C
Molm13
  cell viability: 108 ± 11%
Mv4-11
  cell viability: 132 ± 1.6%

## O=C(Nc1ccccc1C(=O)NC1CCCCNC1=O)c1cc2ccccc2s1 (configuration not stated)
Molm13
  cell viability: 98.3 ± 4.7%
Mv4-11
  cell viability: 103 ± 1.5%
